# Experimental data reported in PubChem BioAssay AID504332 (National Center for Advancing Translational Sciences (NCATS), 2011).
# Among all 350,000 compounds or so, about 31,000 (8.9%) were called active. Another 15% or so got no clear call; they are omitted. The list comes from a sample in which actives are over-represented; it also holds similar structures and randomly drawn compounds. Unmarked numbers belong to inactive results. The call rests on the fitted dose curve; in most records, active means well fitted inhibition curve with a large enough effect; inconclusive means small, poorly fitted or top-dose-only effect; inactive means no such curve, though single readings can be large or run the other way.
# Target: Histone-lysine N-methyltransferase EHMT2 (Homo sapiens) (UniProt Q96KQ7)
# Sequence (Q96KQ7 913-1193 limits assumed): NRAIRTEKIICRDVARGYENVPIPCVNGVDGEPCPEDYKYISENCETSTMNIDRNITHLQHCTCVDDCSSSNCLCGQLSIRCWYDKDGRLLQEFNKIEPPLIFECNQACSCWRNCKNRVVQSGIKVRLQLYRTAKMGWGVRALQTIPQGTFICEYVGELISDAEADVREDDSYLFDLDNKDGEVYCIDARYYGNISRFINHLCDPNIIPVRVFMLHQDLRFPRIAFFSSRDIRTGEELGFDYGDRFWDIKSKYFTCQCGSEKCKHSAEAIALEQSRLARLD
# Test: qHTS Assay for Inhibitors of Histone Lysine Methyltransferase G9a; further: nearly all actives have a fitted effect of over 75% in size
# Conditions: G9a H3K9 monomethylation, AlphaScreen, 2 h; series mostly up to 59 µM; activity, negative = inhibition: at the top concentration
# Outline: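 AlphaScreen read-out: biotin-H3K9 peptide (500 nM) methylation by 20 nM enzyme with 20 uM SAM, 2 h at room temperature after 15 min compound preincubation; anti-monomethyl H3K9 antibody plus donor/acceptor beads, 10 min dark.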
# On the % scale 0 is the no-effect control and ±100 the full control effect; potency means the concentration at half of the fitted maximal effect.
Structure (SMILES),"activity, negative = inhibition",Potency
CCN(CC)c1ccc([N+](=O)[O-])cc1C(=O)O,–,50.1 µM (active)
C=CCOc1ccc(/C=C2\SC(=S)N(CCC(=O)O)C2=O)cc1,-6.64%,–
Cc1cccc(N2Cc3ccccc3C2=NC(=O)c2ccc(Cl)nc2)c1,–,11.2 µM (active)
COc1ccc(Cc2nnc(NS(=O)(=O)Cc3ccccc3)s2)cc1,-8.52%,–
CCOc1cc(-c2noc(CCC(=O)N3CCOCC3)n2)ccc1OC,-5.03% [at 102 µM],–
OCCCNC(c1ccccc1)c1ccc(O)cc1 (stereo unspecified),–,11.2 µM (active)
CCOc1cc(/C=C2/C(=N)N3OC(C)=CC3=NC2=O)ccc1OC,-30.7% [at 102 µM],–
COC(=O)c1cc(C(=O)NC(C)C2CC3CCC2C3)cc([N+](=O)[O-])c1 (stereo unspecified),-43.7% [at 102 µM],–
Cc1ccc2oc3c(c(=O)c2c1)C(c1ccc(O)cc1)N(Cc1ccc2c(c1)OCO2)C3=O (stereo unspecified),-10.3%,–
CCOC(=O)CNC(=O)/C(=C\c1ccc(F)cc1)NC(=O)c1ccccc1,24.9% [at 12.7 µM],–
c1ccc2c(c1)CCc1snnc1-2,-5.46% [at 0.501 µM],–
CCCCCCSc1ccc([C@@H]2[C@@H]3C(=O)N(CC)C(=O)[C@@H]3[C@]3(C(=O)OC)CCCCN23)cc1OC,2.26% [at 2.33 µM],–
CCOC(=O)c1cccc(NC(=O)CCc2nnc3ccc(N4CCOCC4)nn23)c1,21.6% [at 102 µM],–
Cc1nc2ccc(NC(=O)N3CCC(c4ccccc4)C3)cc2nc1C (stereo unspecified),12.3% [at 12.7 µM],–
COc1ccccc1OCCNC(=O)C(CCSC)NC(=O)COc1ccccc1 (stereo unspecified),9.08% [at 12.7 µM],–
CCOc1ccc(S(=O)(=O)c2cn(Cc3ccc(OC)cc3)c3ccc(F)cc3c2=O)cc1,-8%,–
Cc1cc(-c2ccc(C)c(S(=O)(=O)Nc3ccc(S(N)(=O)=O)cc3)c2)on1,-5.1% [at 102 µM],–
COc1ccc(CNC(=O)C2CC(c3ccc(C(F)(F)F)cc3)=NO2)cc1 (stereo unspecified),32.3%,–
Cc1cc(NS(=O)(=O)c2ccc(NC(=O)c3ccccc3C)cc2)nc(C)n1,2.07%,–
COc1ccc(N=Nc2c(-c3ccc(OC)cc3)[nH]oc2=O)cc1,–,39.8 µM (active)
Cc1cc2ccccc2n1CCNC(=O)c1ccc(F)cc1,-17.6%,–
CC(=O)c1ccc(NC(=O)Nc2ccc([N+](=O)[O-])cc2C)cc1,15.9%,–
CCc1noc(C)c1C(=O)Oc1ccc(N(C)S(=O)(=O)c2ccc(C)c(C)c2)cc1,15.4% [at 12.7 µM],–
Cc1ccc(-c2onc(C)c2C)cc1S(=O)(=O)Nc1ccccn1,2.82%,–
CC(C)c1ccc(NC(=O)NC2CCCCC2)cc1,1.01%,–
CCOc1ccc(C(=O)CCN2CCOCC2)cc1,–,39.8 µM (active)
Cc1cc(C)c2sc(NC(=O)c3ccc(S(=O)(=O)N4CCCC4)cc3)nc2c1,7.98%,–
Cc1cc(C)c(-c2csc(NC(=O)CCCc3nc4ccccc4c(=O)[nH]3)n2)c(C)c1,–,50.1 µM (active)
N#Cc1cccc(NC(=O)C2CCCN(C(=O)c3ccc(Cl)cc3)C2)c1 (stereo unspecified),10.9% [at 12.7 µM],–
